Screening results deposited in PubChem by The Scripps Research Institute Molecular Screening Center.
An excerpt weighted towards active compounds, which were near 1.1% of everything screened.
HTR5A inv ag: inverse agonist of human HTR5A in OPRM1-OPRD1 counter-screen; P47898; HTR5A cell line, luminescence, inverse agonism; inhibition, % at 9.3 µM; hit rate 0.083% among 340,000; AID 504634; in the data active means inhibition mostly above about 23%, no sharp cut-off; inactive means mostly below about 18%;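 further: 0% = cells with DMSO and 100% = no-cell wells with DMSO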
Target sequence (P47898 whole entry, looked up): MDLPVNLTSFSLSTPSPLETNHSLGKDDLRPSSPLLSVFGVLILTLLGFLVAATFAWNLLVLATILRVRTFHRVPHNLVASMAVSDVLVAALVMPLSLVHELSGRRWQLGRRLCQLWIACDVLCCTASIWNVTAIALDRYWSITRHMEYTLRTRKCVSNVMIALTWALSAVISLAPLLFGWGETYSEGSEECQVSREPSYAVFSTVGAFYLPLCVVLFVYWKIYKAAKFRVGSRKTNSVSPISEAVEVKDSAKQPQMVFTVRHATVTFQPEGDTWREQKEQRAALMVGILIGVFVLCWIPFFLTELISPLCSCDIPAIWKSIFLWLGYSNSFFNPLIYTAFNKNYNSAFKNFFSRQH
HTR5A ag ctr: activates human HTR5A in OPRM1-OPRD1 agonist counter-screen; P47898; HTR5A agonist assay, luminescence, cell-based; activation, % at 9.3 µM; hit rate 0.61% among 340,000; AID 504692; in the data active means activation mostly above about 9.5%, no sharp cut-off; inactive means mostly below about 7.6%;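 further: 0% = cells with vehicle only and 100% = reference agonist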
MOR-DOR inv ag: inverse agonists of human mu-delta opioid receptor heterodimerization; hit rate 0.21% among 340,000; cell-based MOR-DOR heterodimer luminescence, inverse agonism; P35372+P41143; inhibition, % at 9.3 µM; in the data active means inhibition above about 22%, passing the limit was not always enough;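 further: 0% = cells with DMSO and 100% = wells without cells with DMSO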
MOR-DOR ag-1: agonists of human mu-delta opioid receptor heterodimerization | cells, OPRM1-OPRD1 heterodimerization, luminescence | activation, % at 9.3 µM | hit rate 0.3% among 340,000 | AID 504326;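 further: 0% = vehicle-treated cells and 100% = reference agonist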
MOR-DOR ag-2: promotes OPRM1-OPRD1 heterodimerization in HTR5A counter-screen; shares compounds with HTR5A ag ctr; U2OS counter-screen cells, complementation luminescence, 3 h; activation, % at 9.3 µM; hit rate 13% among 800
HTR5A ag conf: confirmation of human HTR5A agonists; shares compounds with HTR5A ag ctr; HTR5A agonist cell assay, luminescence; activation, % at 9.3 µM; hit rate 17% among 800; in the data active means activation above about 17%;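 further: 0% = cells with vehicle only and 100% = full reference agonist response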
Active calls of the source: *; . = no result given. Unless noted, no stated cut-off is given here; in the data, active means activation above about 18%; inactive means the rest.

SMILES | HTR5A inv ag | HTR5A ag ctr | MOR-DOR inv ag | MOR-DOR ag-1 | MOR-DOR ag-2 | HTR5A ag conf
Cc1nc(N)nc(N(C)c2ccccc2)c1Br | -13 | 3 | 2 | 0 | . | .
CCCOc1c(Cl)cc(C(=O)Nc2ccc3c(c2)OCO3)cc1OCC | -34 | 16* | -56 | 9 | 1 | -4
CCCOc1ccccc1/C=C1\SC(N2CCCCC2)=NC1=O | -61 | 16* | 3 | -1 | 0 | 24*
O=[N+]([O-])c1ccc(S(=O)(=O)N/N=C/c2ccc3c(c2)OCO3)cc1 | -16 | 7 | 14 | -3 | . | .
Cn1cc(CN2CCC(n3nccc3NC(=O)CCCc3ccccc3)CC2)cn1 | 25 | 3 | 0 | 0 | . | .
COc1cccc(C(=O)NCC(c2ccc3c(c2)OCO3)N2CCN(c3ccc(F)cc3)CC2)c1 (stereo not given) | -5 | 2 | -25 | 4 | . | .
NC(=O)CSc1nnc(-c2ccccc2)c(-c2ccccc2)n1 | -3 | 1 | 11 | -2 | . | .
O=C(c1ccc(Cn2c(=O)[nH]c3ccccc3c2=O)cc1)N1CCN(c2ccccc2)CC1 | -4 | 15* | -32 | 6 | 1 | 8
CCOC(=O)c1cc2sc(C)cc2n1CC(=O)NCc1ccc(F)cc1 | -22 | 20* | -47 | 8 | 3 | 5
O=C(Cc1ccccc1[N+](=O)[O-])NCC1(c2cccc3c2OCO3)OCCO1 | -2 | 1 | 12 | -3 | . | .
COc1ccccc1NC(=S)N(Cc1cccs1)C1CCCC1 | 0 | 0 | -2 | 1 | . | .
CN(CC(=O)NCc1ccco1)C(=O)C1CC(=O)N(c2ccc3c(c2)OCCO3)C1 (stereo not given) | 10 | -4 | 1 | 0 | . | .
CN(C(=O)c1cccc(NC(=O)Cc2ccc(NC(=O)C3CCCN(C(=O)CCc4ccccc4)C3)cc2)c1)C1CCC1 (stereo not given) | -77 | 20* | -20 | 4 | 5 | 5
O=C(OCC(=O)c1ccccc1Br)c1ccccn1 | 22 | -2 | 10 | -2 | . | .
Cc1nc2ccc(NC(=O)c3cccs3)cc2c(=O)n1Cc1ccc(Cl)cc1 | -39 | 15* | -9 | 2 | -2 | -3
COC(=O)c1cccc2c1NC(=O)C2=O | 21 | -4 | 26 | -5 | . | .
Cc1c(N=C/C=C2\N(C)c3ccccc3C2(C)C)c(=O)n(-c2ccccc2)n1C | -125 | 48* | 10 | -2 | 2 | 32*
C[C@H](NC(=O)c1ccco1)C(=O)NNC(=O)COc1cccc(C(F)(F)F)c1 | -7 | 5 | -1 | 0 | . | .
COc1ccc(S(=O)(=O)Nc2ccc3c(c2)C(=O)N([C@H](C)CO)C[C@H](C)[C@@H](CN(C)C(=O)NC(C)C)O3)cc1 | -2 | 0 | 17 | -3 | . | .
NC(=O)C1CCN(Cc2nc(-c3ccccc3)no2)CC1 | -47 | 17* | 8 | -2 | 0 | -1
O=C(COc1ccc(Cl)cc1)NCCSCc1cccc(Cl)c1 | 11 | 1 | 7 | -1 | . | .
Cc1nnc(SCc2ccc(C(=O)O)cc2)s1 | -18 | 16* | 9 | -2 | 2 | 2
N#Cc1c(NC(=O)C2CC(c3c(F)cccc3Cl)=NO2)sc2c1CCC2 (stereo not given) | -12 | 5 | -1 | 0 | . | .
O=C1CC(c2cccc(Cl)c2)Cc2nc(N3CCN(c4ccccc4)CC3)ncc21 (stereo not given) | -42 | 17* | 7 | -2 | 2 | 2
COC(=O)c1ccc(CSc2nnc(NC(=O)C3CCCO3)s2)cc1 (stereo not given) | -4 | 2 | 11 | -2 | . | .
SMILES | HTR5A inv ag | HTR5A ag ctr | MOR-DOR inv ag | MOR-DOR ag-1 | MOR-DOR ag-2 | HTR5A ag conf
C=CCN(c1ccccc1)S(=O)(=O)c1cccc(C(=O)N2CCCC2)c1 | -41 | 15* | 2 | 0 | 47* | 3
Cc1nc(Nc2ccc(Cl)cc2)c(C#N)c(=O)[nH]1 | -43 | 16* | 12 | -2 | 0 | 2
Cc1occc1-c1nnc(SCC(=O)Nc2ccccc2)n1C | -4 | -2 | 8 | -2 | . | .
CCCCN1C(=O)C(=O)c2cc(Cl)ccc21 | -1 | 0 | 30 | -6 | . | .
O=C(COC(=O)/C=C/c1ccc(C(F)(F)F)cc1)NC(=O)NCc1ccco1 | -48 | 20* | -2 | 1 | 119* | 1
Cc1ccc(C)c(S(=O)(=O)NCc2ccncc2)c1 | 0 | 15* | 3 | -1 | 4 | 2
CCC(=NNC(=O)c1ccc2c(c1)nc(C)n2CC)c1cc(F)ccc1O | -71 | 18* | 15 | -3 | 0 | 0
Oc1cccc(C(=S)N2CCC(Cc3ccccc3)CC2)c1 | -15 | 5 | -22 | 4 | . | .
O=c1[nH]c2ccccc2cc1-c1nnn(-c2ccccc2)n1 | -38 | 21* | 9 | -2 | 59* | -2
COc1ccc(-c2cc3cc(F)ccc3cn2)cc1 | -65 | 24* | -30 | 5 | 22* | -1
COCc1cc(=O)n2[nH]c(C(C)(C)C)cc2n1 | 7 | -1 | 11 | -2 | . | .
OC(CN1CCN(c2cccc(Cl)c2)CC1)c1ccc(F)cc1 (stereo not given) | -72 | 19* | -32 | 7 | 7 | 27*
O=C(Nc1nnc(SCC(=O)N2CCOCC2)s1)C1CC(=O)N(c2ccccc2)C1 (stereo not given) | -5 | 17* | -2 | 0 | 32* | 2
CCc1cccc2c(C(=O)CSc3nnc(C4CC4)o3)c[nH]c12 | -3 | 1 | 0 | 0 | . | .
O=S(=O)(c1ccc(S(=O)(=O)N2CCCN(Cc3ccccc3)C2)cc1)N1CCCCCC1 | -4 | 15* | 12 | -2 | 0 | 3
CCCCN(CC)CCCNC(=O)c1ccc(CS(=O)(=O)c2ccccc2C)o1 | 26 | -7 | -1 | 0 | . | .
Cc1ccc2nc(N(CCCN(C)C)C(=O)c3ccc(S(=O)(=O)N4CCOCC4)cc3)sc2c1 | -4 | 1 | 21 | -4 | . | .
O=S(=O)(NCc1ccccc1)c1ccc(S(=O)(=O)N2CCCCC2)cc1 | -14 | 4 | 0 | 0 | . | .
Cc1cccc(CSCCNC(=O)COc2ccc(Cl)cc2)c1 | 2 | 14* | -21 | 3 | -6 | -4
COc1ccc(OC)c(NC(=O)CSc2nc3nc(C)cc(C)n3n2)c1 | -41 | 17* | 9 | -2 | 0 | -3
O=C(Nc1ccc(N2CCN(C(=O)c3cccs3)CC2)cc1)c1ccc(Br)o1 | -41 | 16* | 0 | 0 | 5 | 0
Cc1ccc(NC(=O)CNC(C)c2ccccc2)cc1 (stereo not given) | 4 | -1 | 10 | -2 | . | .
COc1ccc(CSCC(=O)N/N=C/c2ccccc2OCc2ccccc2)cc1 | -58 | 22* | -5 | 1 | 1 | 1
COc1ccc2[nH]c(C)c(CCNC(=S)Nc3cccc(C)c3)c2c1 | 13 | -5 | 11 | -2 | . | .
Cc1cc(O)c(C(C)C)cc1C1(c2cc(C(C)C)c(O)cc2C)OC(=O)c2ccccc21 | -5 | 20* | -65 | 13 | 6 | 13
